In ChEMBL document CHEMBL1961873, “Compounds: GSK PKIS; Assays: Nanosyn kinase panel” (2012) one finds inhibition data, which are given here for 14 molecules.

Assay [1] addresses T1, Serine/threonine-protein kinase Nek9 (Homo sapiens) (UniProt Q8TD19).
T1 sequence (whole entry): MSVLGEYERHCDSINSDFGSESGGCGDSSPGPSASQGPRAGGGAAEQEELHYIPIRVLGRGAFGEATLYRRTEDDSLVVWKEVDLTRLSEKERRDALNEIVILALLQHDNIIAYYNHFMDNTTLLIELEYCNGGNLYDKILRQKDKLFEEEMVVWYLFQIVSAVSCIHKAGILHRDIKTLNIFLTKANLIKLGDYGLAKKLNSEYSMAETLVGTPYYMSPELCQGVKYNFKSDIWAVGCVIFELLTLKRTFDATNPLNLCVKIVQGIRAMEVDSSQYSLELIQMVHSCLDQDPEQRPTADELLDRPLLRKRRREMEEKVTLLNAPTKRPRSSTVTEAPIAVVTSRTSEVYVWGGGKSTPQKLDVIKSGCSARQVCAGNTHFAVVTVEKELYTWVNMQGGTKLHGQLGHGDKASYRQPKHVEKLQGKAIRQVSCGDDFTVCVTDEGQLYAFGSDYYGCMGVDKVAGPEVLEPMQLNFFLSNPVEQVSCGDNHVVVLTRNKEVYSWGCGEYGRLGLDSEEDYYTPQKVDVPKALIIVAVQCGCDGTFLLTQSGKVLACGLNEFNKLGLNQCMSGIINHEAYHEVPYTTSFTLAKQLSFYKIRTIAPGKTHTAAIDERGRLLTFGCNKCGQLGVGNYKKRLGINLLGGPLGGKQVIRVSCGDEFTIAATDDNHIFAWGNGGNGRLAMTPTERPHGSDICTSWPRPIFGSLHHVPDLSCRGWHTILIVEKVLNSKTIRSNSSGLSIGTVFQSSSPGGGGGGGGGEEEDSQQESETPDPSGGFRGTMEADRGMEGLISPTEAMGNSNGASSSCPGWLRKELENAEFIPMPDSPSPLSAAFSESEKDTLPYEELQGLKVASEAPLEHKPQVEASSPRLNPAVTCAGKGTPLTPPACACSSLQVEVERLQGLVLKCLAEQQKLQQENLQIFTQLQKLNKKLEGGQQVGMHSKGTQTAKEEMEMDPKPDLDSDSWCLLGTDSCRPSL
The settings on record: at 1 µM.

In assay [2] the target is Serine/threonine-protein kinase PLK1 (Homo sapiens) (UniProt P53350). The settings on record: at 0.1 µM.
Chain of Serine/threonine-protein kinase PLK1 (Homo sapiens) (P53350 whole entry): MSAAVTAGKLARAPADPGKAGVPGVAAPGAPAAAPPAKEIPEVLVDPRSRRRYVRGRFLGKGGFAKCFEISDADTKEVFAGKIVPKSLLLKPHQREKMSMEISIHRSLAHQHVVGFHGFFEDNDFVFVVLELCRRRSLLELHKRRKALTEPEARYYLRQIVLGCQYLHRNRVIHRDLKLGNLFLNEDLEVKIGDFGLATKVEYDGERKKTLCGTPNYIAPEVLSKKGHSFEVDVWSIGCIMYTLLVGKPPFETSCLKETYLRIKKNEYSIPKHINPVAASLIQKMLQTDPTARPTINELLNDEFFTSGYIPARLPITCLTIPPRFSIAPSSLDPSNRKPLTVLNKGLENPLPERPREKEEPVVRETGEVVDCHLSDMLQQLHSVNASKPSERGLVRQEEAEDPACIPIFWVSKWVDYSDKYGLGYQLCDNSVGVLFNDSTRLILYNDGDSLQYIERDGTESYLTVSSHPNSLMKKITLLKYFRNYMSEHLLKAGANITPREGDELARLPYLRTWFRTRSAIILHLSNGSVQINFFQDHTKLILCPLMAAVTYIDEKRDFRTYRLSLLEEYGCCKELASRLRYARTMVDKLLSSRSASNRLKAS
For assay [3] the target is unchanged. As to conditions: at 1 µM.
Assay [4] addresses T2, Dual specificity protein kinase TTK (Homo sapiens) (UniProt P33981).
T2 sequence (whole entry): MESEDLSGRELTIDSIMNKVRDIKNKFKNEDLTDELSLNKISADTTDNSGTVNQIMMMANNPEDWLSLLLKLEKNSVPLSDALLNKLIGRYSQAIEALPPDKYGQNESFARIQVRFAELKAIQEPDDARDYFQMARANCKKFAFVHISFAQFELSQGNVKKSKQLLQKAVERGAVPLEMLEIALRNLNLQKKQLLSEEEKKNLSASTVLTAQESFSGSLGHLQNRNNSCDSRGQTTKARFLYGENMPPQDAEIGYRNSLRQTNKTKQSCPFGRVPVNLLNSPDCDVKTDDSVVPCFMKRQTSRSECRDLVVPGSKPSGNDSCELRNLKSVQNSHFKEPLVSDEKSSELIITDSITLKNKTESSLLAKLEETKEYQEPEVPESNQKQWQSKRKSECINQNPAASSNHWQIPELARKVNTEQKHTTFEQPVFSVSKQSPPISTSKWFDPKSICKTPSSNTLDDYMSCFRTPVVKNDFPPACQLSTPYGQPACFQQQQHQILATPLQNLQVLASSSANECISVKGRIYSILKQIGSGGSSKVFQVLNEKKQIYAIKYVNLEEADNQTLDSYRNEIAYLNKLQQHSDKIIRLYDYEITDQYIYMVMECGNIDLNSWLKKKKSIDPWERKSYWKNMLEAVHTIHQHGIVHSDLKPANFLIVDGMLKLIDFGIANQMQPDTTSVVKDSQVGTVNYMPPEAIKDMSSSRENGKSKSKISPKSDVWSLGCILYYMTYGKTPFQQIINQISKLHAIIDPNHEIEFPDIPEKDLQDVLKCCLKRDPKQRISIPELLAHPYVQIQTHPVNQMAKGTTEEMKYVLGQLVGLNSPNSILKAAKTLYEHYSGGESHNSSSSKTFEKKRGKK
As to conditions: at 0.1 µM.

Assay [5] has as its system T3, Receptor-type tyrosine-protein kinase FLT3 (Homo sapiens), P36888 [D835Y].
T3 sequence (whole entry): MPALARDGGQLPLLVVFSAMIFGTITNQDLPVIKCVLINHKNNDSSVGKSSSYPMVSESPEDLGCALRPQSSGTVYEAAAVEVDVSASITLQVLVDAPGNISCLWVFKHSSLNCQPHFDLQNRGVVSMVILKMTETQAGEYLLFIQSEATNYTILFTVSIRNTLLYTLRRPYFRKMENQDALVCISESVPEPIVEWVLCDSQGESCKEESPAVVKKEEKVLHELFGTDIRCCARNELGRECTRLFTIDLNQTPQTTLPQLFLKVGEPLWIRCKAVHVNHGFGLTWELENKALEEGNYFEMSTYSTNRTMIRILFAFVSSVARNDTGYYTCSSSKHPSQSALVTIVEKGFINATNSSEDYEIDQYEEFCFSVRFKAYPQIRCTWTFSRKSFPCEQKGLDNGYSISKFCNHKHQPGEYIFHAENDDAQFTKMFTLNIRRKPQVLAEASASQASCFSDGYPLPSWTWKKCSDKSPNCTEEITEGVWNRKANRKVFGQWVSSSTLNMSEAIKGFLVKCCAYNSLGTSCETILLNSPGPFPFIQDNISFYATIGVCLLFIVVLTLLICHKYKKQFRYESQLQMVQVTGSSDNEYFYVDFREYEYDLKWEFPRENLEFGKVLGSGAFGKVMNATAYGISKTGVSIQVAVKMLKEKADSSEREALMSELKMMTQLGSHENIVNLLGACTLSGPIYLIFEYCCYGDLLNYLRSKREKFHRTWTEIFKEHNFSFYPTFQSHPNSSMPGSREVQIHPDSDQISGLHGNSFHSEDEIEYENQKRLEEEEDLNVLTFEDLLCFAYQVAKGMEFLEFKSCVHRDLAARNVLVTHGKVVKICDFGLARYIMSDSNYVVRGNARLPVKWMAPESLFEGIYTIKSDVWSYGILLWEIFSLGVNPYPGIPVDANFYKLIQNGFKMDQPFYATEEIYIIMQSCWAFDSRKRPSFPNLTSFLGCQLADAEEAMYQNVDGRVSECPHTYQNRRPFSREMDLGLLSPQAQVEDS
The settings on record: at 1 µM.

In assay [6] the target is Vascular endothelial growth factor receptor 3 (Homo sapiens) (UniProt P35916). The settings on record: at 0.1 µM.
Chain of Vascular endothelial growth factor receptor 3 (Homo sapiens) (P35916 whole entry): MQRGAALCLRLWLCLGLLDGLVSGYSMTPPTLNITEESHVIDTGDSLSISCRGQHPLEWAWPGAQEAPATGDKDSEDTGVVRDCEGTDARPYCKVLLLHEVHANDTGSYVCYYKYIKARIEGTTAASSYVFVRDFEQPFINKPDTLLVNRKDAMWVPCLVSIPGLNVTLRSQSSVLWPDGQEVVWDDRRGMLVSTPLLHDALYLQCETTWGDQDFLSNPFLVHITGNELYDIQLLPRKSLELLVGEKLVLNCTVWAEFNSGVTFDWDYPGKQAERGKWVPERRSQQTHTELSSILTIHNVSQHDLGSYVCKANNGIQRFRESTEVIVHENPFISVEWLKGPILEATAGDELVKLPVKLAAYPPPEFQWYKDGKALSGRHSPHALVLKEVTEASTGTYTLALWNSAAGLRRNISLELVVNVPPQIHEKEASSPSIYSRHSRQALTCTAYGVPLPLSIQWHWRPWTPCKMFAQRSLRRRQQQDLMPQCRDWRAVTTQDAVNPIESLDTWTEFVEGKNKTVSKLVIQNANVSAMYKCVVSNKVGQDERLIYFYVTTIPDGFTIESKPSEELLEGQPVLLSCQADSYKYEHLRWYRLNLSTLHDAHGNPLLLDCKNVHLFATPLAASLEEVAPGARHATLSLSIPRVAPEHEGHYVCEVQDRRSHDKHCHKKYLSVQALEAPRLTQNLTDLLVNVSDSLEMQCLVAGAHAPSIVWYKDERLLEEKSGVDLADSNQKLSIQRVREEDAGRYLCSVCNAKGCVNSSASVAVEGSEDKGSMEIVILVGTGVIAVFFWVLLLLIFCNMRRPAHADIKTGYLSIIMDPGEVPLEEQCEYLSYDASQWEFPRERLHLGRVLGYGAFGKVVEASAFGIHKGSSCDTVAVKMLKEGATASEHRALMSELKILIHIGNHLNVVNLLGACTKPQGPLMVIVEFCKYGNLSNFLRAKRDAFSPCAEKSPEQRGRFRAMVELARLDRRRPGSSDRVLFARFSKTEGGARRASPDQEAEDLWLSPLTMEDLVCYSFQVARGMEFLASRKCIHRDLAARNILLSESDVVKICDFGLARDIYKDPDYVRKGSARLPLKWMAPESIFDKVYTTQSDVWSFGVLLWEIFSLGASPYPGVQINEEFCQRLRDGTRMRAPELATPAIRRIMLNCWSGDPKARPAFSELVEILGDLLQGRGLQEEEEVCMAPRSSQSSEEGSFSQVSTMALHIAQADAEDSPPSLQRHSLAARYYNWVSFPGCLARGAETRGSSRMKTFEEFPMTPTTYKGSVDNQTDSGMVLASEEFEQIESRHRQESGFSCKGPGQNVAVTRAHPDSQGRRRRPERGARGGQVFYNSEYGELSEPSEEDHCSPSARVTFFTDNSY
Assay [7] has the same target. As to conditions: at 1 µM.
For assay [8], the target named is Macrophage colony-stimulating factor 1 receptor (Homo sapiens) (UniProt P07333). As to conditions: at 0.1 µM.
Chain of Macrophage colony-stimulating factor 1 receptor (Homo sapiens) (P07333 whole entry): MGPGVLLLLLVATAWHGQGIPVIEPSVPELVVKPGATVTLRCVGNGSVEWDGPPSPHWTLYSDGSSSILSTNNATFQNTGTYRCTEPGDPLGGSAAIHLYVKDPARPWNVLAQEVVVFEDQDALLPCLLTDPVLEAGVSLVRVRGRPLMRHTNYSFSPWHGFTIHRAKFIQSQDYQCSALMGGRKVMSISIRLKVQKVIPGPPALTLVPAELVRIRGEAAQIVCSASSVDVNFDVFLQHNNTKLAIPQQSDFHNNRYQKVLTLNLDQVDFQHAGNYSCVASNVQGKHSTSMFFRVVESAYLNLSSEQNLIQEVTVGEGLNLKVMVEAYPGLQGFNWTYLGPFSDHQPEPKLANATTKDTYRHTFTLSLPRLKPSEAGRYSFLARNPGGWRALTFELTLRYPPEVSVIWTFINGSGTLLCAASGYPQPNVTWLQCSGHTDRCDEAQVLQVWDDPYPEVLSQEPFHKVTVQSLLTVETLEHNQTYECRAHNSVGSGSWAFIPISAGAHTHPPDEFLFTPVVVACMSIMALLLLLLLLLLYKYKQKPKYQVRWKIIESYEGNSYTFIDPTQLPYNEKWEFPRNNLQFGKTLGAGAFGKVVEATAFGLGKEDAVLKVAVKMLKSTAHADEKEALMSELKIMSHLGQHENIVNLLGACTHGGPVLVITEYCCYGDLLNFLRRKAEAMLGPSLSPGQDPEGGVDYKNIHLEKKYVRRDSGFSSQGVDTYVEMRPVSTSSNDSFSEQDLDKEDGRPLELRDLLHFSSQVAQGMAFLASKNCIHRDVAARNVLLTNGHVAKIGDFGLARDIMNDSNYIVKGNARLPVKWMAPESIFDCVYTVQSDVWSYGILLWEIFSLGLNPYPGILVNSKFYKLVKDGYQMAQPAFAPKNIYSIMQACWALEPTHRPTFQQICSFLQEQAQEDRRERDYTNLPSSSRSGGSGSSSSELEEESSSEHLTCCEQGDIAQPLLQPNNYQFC
Assay [9] has the same target. The settings on record: at 1 µM.
Assay [10] concerns the target Tyrosine-protein kinase Fyn (Homo sapiens) (UniProt P06241). As to conditions: at 0.1 µM.

Chain of Tyrosine-protein kinase Fyn (Homo sapiens) (P06241 2-537 limits assumed): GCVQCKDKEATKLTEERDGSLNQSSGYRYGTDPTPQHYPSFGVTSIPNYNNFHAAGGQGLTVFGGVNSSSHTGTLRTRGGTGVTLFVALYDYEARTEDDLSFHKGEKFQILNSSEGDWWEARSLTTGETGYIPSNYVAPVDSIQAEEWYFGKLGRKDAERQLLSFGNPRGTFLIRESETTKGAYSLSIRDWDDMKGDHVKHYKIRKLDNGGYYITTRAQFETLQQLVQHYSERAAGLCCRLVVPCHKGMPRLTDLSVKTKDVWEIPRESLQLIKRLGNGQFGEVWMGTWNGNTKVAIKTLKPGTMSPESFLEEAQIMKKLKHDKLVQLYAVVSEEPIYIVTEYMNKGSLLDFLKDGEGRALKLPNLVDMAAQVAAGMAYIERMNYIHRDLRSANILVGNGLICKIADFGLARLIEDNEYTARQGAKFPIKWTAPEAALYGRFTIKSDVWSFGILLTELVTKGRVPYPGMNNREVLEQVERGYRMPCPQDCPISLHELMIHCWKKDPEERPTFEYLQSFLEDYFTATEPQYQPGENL

Regarding `CC(C)=Cc1cccc2c1/C(=N/Nc1ccc(S(N)(=O)=O)cc1)C(=O)N2`, the inhibition is 1.52% in assay [1]; -0.43% in [2]; 0.59% in assay [3]; 11.7% in assay [4]; 66.6% in assay [5]; 4.82% in assay [6]. Also, the inhibition came out at 46.6% in [7], 41.8% in [8], 86.8% in [9] and 4.49% in [10].

Consider `COc1cc2ncn(-c3cc(O[C@@H](C)c4ccccc4Cl)c(C(N)=O)s3)c2cc1OC`, for which the inhibition in assay [1] stood at 38.4%; in assay [4], 6.36%; in assay [5], 3.92%; in [6] it was 19.7%; in [7] it was 67.6%; in assay [8], 1.84%. The inhibition in assay [9] amounted to 9.87%; in [10] it was 3.53%.

Consider `CCn1c(-c2nonc2N)nc2cncc(C(=O)N3CC[C@H](N)C3)c21`, for which the inhibition in assay [1] is 19.1%; in [2] it was 4.34%; in assay [3], 8.01%; in [4], 16%; in assay [5] it was -5.46%; in [6], 5.85%. In addition, the inhibition in [7] stood at 7.41%; in assay [8] it was 1.27%; in assay [9], 3.01%; in assay [10], 3.5%.

On to `O=C(Nc1n[nH]c2nc(-c3ccco3)c(Br)cc12)C1CC1`, for which the inhibition in assay [1] came to 3.52%; in assay [2] it was 4.46%; in assay [3] it was 4.35%; in assay [4], 4.94%; in [5], 5.36%; in assay [6], 1.95%. In addition, the inhibition came to 9.43% in assay [7], 0.44% in assay [8], 1.78% in assay [9] and 3.33% in [10].

Turning to `CC1=C(C(=O)Nc2ccc3[nH]ncc3c2)C(c2ccc(Cl)c(Cl)c2)CC(=O)N1` (stereo not given), the inhibition in assay [1] was 3.13%; in assay [2], 2.57%; in assay [3], 1.43%; in assay [4] it was 2.15%; in assay [5], 0.84%; in assay [6] it was -2.61%. Also, the inhibition in [7] is 1%; in assay [8] it was -0.52%; in assay [9], 1.97%; in [10], 1.91%.

As to `NS(=O)(=O)c1cccc(-c2ccc3c(NC(=O)C4CC4)n[nH]c3c2)c1`, the inhibition is 2.04% in assay [1]; 0.99% in assay [2]; -1.05% in assay [3]; -4.5% in assay [4]; -1.12% in assay [5]; 2.99% in assay [6]. Besides, the inhibition is 5.11% in assay [7], -0.02% in [8], 2.28% in assay [9] and 1.2% in assay [10].

Take `O=C1Nc2ccc(C(=O)c3ccco3)cc2C1=Cc1cc(Cl)c(O)c(Cl)c1`: the inhibition in [1] amounted to 5.76%; in [2] it was 9.81%; in assay [3], 43.2%; in [4], 10.9%; in [5] it was 29.9%; in assay [6] it was 6.18%. The inhibition turned out to be 12.3% in assay [7], 26.3% in assay [8], 74% in assay [9] and 3.62% in assay [10].

With `CC1=C(C(=O)Nc2ccc3[nH]ncc3c2)C(c2ccc3ccccc3c2)CC(=O)N1` (stereo not given), the inhibition was found to be 2.05% in [1]; 2.98% in assay [2]; 1.98% in assay [3]; 5.26% in [4]; 1.5% in assay [5]; 1.27% in assay [6]. Besides, the inhibition in [7] came to 3.27%; in assay [8], 7.17%; in assay [9], 2.62%; in assay [10], 2%.

For the molecule `COc1cc2ncn(-c3cc(OCc4ccccc4C(F)(F)F)c(C(N)=O)s3)c2cc1OC`, the inhibition in assay [1] turned out to be 58.7%; in assay [2] it was 93.4%; in assay [3] it was 96.3%; in assay [4], 7.82%; in [5] it was 14.5%; in assay [6], 6.89%. The inhibition in assay [7] is 53.1%; in [10], -0.99%.

With `NCc1ccc(-c2nc(-c3ccc(Cl)c(O)c3)c(-c3ccncc3)[nH]2)cc1`, the inhibition in assay [1] was -0.05%; in [2], 4.25%; in [3], 2.1%; in assay [4], 2.08%; in [5], 1.57%; in assay [6], 19.7%. Further, the inhibition is 69% in [7], 0.23% in assay [8], 5.68% in assay [9] and 5.91% in assay [10].

For the molecule `Nc1nc(-c2ccccn2)c(-c2ccc3ncccc3n2)s1`, the inhibition came to 6.84% in [1]; 2.47% in assay [2]; 2.12% in [3]; 4.02% in assay [4]; 8.59% in assay [5]; 1.06% in assay [6]. For the same molecule, the inhibition in assay [7] is 2.46%; in [8] it was 2.04%; in assay [9], 4.58%; in assay [10], -1.79%.

As for `COc1ccc2cc(-c3c(-c4ccncc4)nc(-c4ccc([S+](C)[O-])cc4)n3C)ccc2c1` (stereo not given), the inhibition in assay [1] was 0.29%; in assay [2], 1.98%; in assay [3], 4.45%; in [4], 4.12%; in assay [5] it was 5.59%; in [6], 1.55%. Further, the inhibition in assay [7] was 0.4%; in assay [8], -0.21%; in assay [9] it was -0.69%; in assay [10], 3.05%.

Consider `CCCN1CCC(Oc2cc(Nc3nc(Nc4cccc(F)c4C(N)=O)c4cc[nH]c4n3)c(OC)cc2Cl)CC1`, for which the inhibition in assay [1] is -2.13%; in assay [2] it was 8.91%; in assay [3], 47.5%; in assay [4], 3.35%; in assay [5], -3.06%; in assay [6], 12.3%. Moreover, the inhibition in [7] is 14.6%; in [8] it was -0.53%; in assay [9], 3.9%; in assay [10], 1.38%.

`CNC(=O)c1cncc(/C=C/c2c(Cl)cccc2Cl)c1`: the inhibition in [1] is 5.75%; in [2], 3.89%; in assay [3] it was 7.28%; in assay [4], 17%; in assay [5] it was -3.57%; in assay [6], -7.73%. Further, the inhibition was 7.17% in [8], 41.1% in assay [9] and 0.89% in [10].
